Test [1] relates to Wnt5a (protein binding on small-molecule microarray). As to the kind of experiment: small molecules binding Wnt5a protein – biophysical, small-molecule microarray, 635/667 nm fluorescence, primary screen (AID 1142).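 Also: fluorescence read at 667 nm with signal to noise per printed feature.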 Particulars: 635 nm fluorescence, higher = more signal.
Test [2] in a line: ATP-based viability of Huh7 replicon cells – cell-based, CellTiter-Glo luminescence, basal, 48 h, cytotoxicity control for HCV replication inhibitor project, primary screen (AID 1143).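 Also: Huh7 hepatoma cells carrying a hepatitis C replication reporter with no stimulus; test concentration not given here.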 The following applies: higher = more signal, called active from +8 up or from −8 down. A general note: A replicon is a self-replicating genome or part of one, used to study replication in cells.
The nature of test [3]: Pseudomonas biofilm growth suppression – PAO1 strain, BacTiter-Glo luminescence, LB-PBS, primary screen (AID 1144). Particulars: P. aeruginosa PAO1 biofilm, 12 h, higher = more signal.
Test [4] in a line: basal CRE-LacZ reporter activity in PC12 – cell-based, unstimulated, primary screen (AID 1145). The following applies: no forskolin, luminescence, 4.5 h, higher = more signal, called active from +8 up or from −8 down.
Test [5] in a line: forskolin-driven CRE-LacZ activity in PC12 – cell-based, CRE-LacZ reporter, forskolin-stimulated, primary screen (AID 1146).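 Also: PC12 cells with 6xCRE LacZ reporter stimulated by forskolin 10 µM; beta-galactosidase reporter signal reflecting CREB driven transcription.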 Particulars: luminescence, 4.5 h, higher = more signal, called active from +8 up or from −8 down.
In test [6] the target is Streptavidin (Streptomyces avidinii) (UniProt P22629). Nature of the test: compounds binding control protein streptavidin – biophysical, small-molecule microarray, 635/667 nm fluorescence, artefact control for SMM compound annotation, primary screen (AID 1147).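 Also: signal reflects streptavidin binding to arrayed compounds as a control protein.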 The following applies: higher = more signal.
Test [7] is described as follows: probe aInhba binding on compound microarray – biochemical, small-molecule microarray, 635/667 nm fluorescence, primary screen (AID 1148).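 Also: score merges 667nm spot fluorescence with signal-to-noise for antibody binding to printed compounds.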 Particulars: higher = more signal.
Test [8] has as its target Torsin-1A (Homo sapiens) (UniProt O14656). Nature of the test: TOR1A wild-type binding on microarray – cell lysate, small-molecule microarray, lysate, 635/667 nm, primary screen (AID 1149). The following applies: COS7 hTOR1A-WT lysate, 635 nm fluorescence, higher = more signal.
For test [9] the target is unchanged. Nature of the test: torsin A mutant lysate binding on microarrays – cell lysate, small-molecule microarray, COS7 lysate, 635/667 nm fluorescence, primary screen (AID 1150).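 Also: score pools 667 nm emission and signal to noise measuring lysate protein binding.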 Particulars: COS7 hTOR1A mutant lysate, 635 nm fluorescence, higher = more signal.
In test [10] the test system is Sonic hedgehog protein (Shh). Nature of the test: Sonic hedgehog microarray binding compounds – biochemical, small-molecule microarray, 635/667 nm fluorescence, primary screen (AID 1151).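 Also: Shh protein binding to compounds spotted on small-molecule microarray slides; score combines spot fluorescence intensity with signal-to-noise across triplicate slides.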 The following applies: 635 nm fluorescence, higher = more signal.
A short description of test [11]: optical density shifts of acrAB sulA E. coli – strain DRC41, OD650, 48 h, E. coli filamentation inducer project, primary screen (AID 1152).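 Also: E. coli MC1000 strain DRC41 lacking acrAB efflux pump and sulA.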 The following applies: higher = more signal, called active from +8 up or from −8 down.
Test [12] can be described thus: probe aLefty1 binding on compound microarray – biochemical, small-molecule microarray, 635/667 nm fluorescence, primary screen (AID 1153).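 Also: score merges spot fluorescence with signal-to-noise ratio from the scanned slide images.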 Particulars: higher = more signal.
Test [13] is described as follows: plasmodial surface anion channel blockers, osmotic lysis – cell-based, P. falciparum Indochina, OD700, 1 h, primary screen (AID 1154). The following applies: P. falciparum Indochina infected RBC osmotic lysis, higher = more signal, called active from +8 up or from −8 down.
A short description of test [14]: plasmodial surface anion channel blockers, osmotic lysis – cell-based, P. falciparum Indochina, OD700, 2 h, primary screen (AID 1155).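 Also: lysis reports solute entry through the parasite surface anion channel PSAC.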 Particulars: P. falciparum Indochina infected erythrocytes, higher = more signal, called active from +8 up or from −8 down.
Test [15] in a line: changes in parasitized red cell lysis, either direction – P. falciparum Indochina, OD700, 3 h, PSAC antagonist project, primary screen (AID 1156). The following applies: P. falciparum-infected erythrocytes, osmotic lysis, higher = more signal, called active from +8 up or from −8 down.
A short description of test [16]: plasmodial surface anion channel blockers, osmotic lysis – cell-based, P. falciparum Indochina, OD700, 18 h, primary screen (AID 1157). The following applies: P. falciparum Indochina infected erythrocytes, osmotic lysis OD700, 18 h; higher = more signal, called active from +8 up or from −8 down.
Test [17] in a line: S6 kinase pathway phospho-S6 level changes – cell-based, A549, cytoblot, luminescence, serum-stimulated, primary screen (AID 1158).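 Also: serum-stimulated A549 lung adenocarcinoma cells; signal is phosphorylated S6 detected by cytoblot immunostaining with HRP secondary.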 The following applies: 5 h, higher = more signal.
Test [18] deals with NADPH oxidase 2 (Homo sapiens) (UniProt P04839). As to the kind of experiment: compounds shifting NOX2 Amplex Red fluorescence – cell-based, HEK293-NOX2, PMA-stimulated, NOX inhibitor project, primary screen (AID 1159). Also: test concentration not given here. Particulars: 45 min, higher = more signal, called active from +8 up or from −8 down.
Test [19] deals with NADPH oxidase 4 (Homo sapiens) (UniProt Q9NPH5). As to the kind of experiment: compounds shifting NOX4 Amplex Red fluorescence – cell-based, HEK293-NOX4, tetracycline-induced, NOX inhibitor project, primary screen (AID 1160). The following applies: HEK293-NOX4, Amplex Red H2O2 fluorescence, 45 min; higher = more signal, called active from +8 up or from −8 down.
In test [20] the target is NADPH oxidase 5 (Homo sapiens) (UniProt Q96PH1). As to the kind of experiment: compounds shifting NOX5 Amplex Red fluorescence – cell-based, HEK293-NOX5, NOX inhibitor project, primary screen (AID 1161). Particulars: HEK293-NOX5, ionomycin, 45 min, higher = more signal.

Active and inactive are the calls of the source. Unless noted, no rule for the calls is given here.

Sequence of Torsin-1A (Homo sapiens) (O14656 whole entry, looked up): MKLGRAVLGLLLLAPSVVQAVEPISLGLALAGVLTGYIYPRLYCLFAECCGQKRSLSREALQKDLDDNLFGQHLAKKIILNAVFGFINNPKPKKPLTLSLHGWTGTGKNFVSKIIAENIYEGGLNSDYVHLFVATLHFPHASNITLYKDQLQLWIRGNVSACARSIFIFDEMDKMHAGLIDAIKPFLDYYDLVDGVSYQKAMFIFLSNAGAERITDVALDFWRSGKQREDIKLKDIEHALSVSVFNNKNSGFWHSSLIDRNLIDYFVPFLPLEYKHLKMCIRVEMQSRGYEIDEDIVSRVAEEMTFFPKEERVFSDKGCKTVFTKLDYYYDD
Sequence of NADPH oxidase 2 (Homo sapiens) (P04839 whole entry, looked up): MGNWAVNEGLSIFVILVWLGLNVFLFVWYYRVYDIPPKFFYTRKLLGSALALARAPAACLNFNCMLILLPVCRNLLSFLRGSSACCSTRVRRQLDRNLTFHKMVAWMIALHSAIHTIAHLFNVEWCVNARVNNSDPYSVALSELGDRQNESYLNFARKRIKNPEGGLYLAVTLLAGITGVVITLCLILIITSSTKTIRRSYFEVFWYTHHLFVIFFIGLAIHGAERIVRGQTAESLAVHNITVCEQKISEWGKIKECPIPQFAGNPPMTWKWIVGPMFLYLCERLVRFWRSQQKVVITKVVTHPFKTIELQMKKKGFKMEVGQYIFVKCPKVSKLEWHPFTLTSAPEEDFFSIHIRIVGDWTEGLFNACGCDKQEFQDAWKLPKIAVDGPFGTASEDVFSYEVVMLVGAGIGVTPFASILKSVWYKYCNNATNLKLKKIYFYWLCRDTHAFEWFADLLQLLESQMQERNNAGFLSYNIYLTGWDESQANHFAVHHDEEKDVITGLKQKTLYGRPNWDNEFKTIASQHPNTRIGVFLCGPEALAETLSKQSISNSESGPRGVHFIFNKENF
Sequence of NADPH oxidase 4 (Homo sapiens) (Q9NPH5 whole entry, looked up): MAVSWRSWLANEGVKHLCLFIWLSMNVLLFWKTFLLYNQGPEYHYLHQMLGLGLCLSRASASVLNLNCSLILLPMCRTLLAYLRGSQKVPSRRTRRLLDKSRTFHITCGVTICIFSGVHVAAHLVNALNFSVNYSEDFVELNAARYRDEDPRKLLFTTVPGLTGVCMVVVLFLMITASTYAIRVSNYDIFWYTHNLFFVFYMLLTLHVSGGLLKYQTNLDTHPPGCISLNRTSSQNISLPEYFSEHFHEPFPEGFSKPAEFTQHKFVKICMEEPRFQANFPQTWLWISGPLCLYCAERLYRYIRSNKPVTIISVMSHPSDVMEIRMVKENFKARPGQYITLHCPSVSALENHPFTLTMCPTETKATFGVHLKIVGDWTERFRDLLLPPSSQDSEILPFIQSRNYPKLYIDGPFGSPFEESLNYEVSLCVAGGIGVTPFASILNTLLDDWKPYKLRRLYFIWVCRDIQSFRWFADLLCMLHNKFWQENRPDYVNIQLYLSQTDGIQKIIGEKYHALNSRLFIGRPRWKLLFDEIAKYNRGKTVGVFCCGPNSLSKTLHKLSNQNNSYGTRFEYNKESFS
Sequence of NADPH oxidase 5 (Homo sapiens) (Q96PH1 whole entry, looked up): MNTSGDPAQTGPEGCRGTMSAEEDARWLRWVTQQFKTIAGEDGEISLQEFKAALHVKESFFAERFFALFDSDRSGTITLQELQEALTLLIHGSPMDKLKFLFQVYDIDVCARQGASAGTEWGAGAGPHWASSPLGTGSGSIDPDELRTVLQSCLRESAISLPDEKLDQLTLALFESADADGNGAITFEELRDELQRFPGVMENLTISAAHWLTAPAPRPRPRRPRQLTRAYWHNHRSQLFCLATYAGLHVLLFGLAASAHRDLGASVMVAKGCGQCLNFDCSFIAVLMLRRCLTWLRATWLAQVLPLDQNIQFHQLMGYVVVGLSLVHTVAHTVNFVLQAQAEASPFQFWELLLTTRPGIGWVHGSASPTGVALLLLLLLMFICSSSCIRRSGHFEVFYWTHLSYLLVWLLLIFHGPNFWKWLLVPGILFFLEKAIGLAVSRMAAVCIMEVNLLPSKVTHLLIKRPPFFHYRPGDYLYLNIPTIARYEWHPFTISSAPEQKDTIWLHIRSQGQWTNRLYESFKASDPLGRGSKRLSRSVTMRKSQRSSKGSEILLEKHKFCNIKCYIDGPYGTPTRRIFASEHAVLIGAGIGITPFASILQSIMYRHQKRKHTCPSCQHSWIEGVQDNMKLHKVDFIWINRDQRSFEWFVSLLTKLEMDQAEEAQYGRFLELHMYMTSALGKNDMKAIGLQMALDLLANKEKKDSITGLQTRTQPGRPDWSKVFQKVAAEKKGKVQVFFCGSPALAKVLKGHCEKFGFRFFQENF
Sequence of Streptavidin (Streptomyces avidinii) (P22629 whole entry, looked up): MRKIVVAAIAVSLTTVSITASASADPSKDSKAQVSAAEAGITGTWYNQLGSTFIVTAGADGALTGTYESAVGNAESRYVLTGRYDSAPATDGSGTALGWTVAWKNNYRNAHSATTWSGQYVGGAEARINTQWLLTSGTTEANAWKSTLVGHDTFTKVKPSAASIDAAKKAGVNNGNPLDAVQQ

As for `C[C@@H]1CC[C@H]2C(=O)OC(Cc3ccccc3)CN2[C@H]1c1ccc(Br)cc1` (stereo not given in full), the composite z-score was -0.0444 in test [1]; 0.221 in [6]; -0.0963 in test [7]; 0.172 with Torsin-1A (Homo sapiens) [8]; -0.0439 with Torsin-1A (Homo sapiens) [9]; 0.513 in test [10]. Moreover, the composite z-score in test [12] was -0.0111. For the same compound, the z-score in test [2] was -0.395 (inactive); in [3] it was 0.7 (inactive); in test [4] it was 1.2 (inactive); in test [5], -0.517 (inactive); in test [11], 0.283 (inactive); in test [13], 1.96 (inactive). Moreover, the z-score in test [14] was 0.728 (inactive); in test [15], -0.23 (inactive); in [16] it was 0.54 (inactive); in test [17] it was -0.0843; in [18], 0.379 (inactive); in [19], 0.268 (inactive). Moreover, the z-score in test [20] is 0.151.

Take `Cc1cc(C)c(-c2cc([C@H](C)ON=C[C@@H](C)[C@H](OCc3ccccc3)C(C)C)on2)c(C)c1`: the composite z-score was -0.18 in test [1]; 0.0366 in test [6]; -0.242 in [7]; -0.477 in the test with Torsin-1A (Homo sapiens) [8]; -0.273 in the test with Torsin-1A (Homo sapiens) [9]; -0.16 in test [10]. The composite z-score in test [12] was -0.0501. For the same compound, the z-score in test [2] was -0.295 (inactive); in test [3], 1.45 (inactive); in test [4], 0.0944 (inactive); in test [5], -0.549 (inactive); in test [11] it was -0.3 (inactive); in [13], 0.859 (inactive). Further, the z-score was 0.541 (inactive) in test [14]; -0.831 (inactive) in test [15]; 0.195 (inactive) in test [16]; -0.408 in [17]; -0.467 (inactive) in test [18]; -0.299 (inactive) in test [19]. Also, the z-score in test [20] is -0.45.

For the compound `COC(=O)[C@H](C)NC(=O)CCC1CC(OC(=O)NCc2cccc3ccccc23)CC2(CCCC(COC(=O)NCCOc3ccccc3)O2)O1` (stereo not given in full), the composite z-score was 0.029 in test [1]; 0.688 in test [6]; -0.025 in test [7]; 0.182 with Torsin-1A (Homo sapiens) [8]; -0.13 with Torsin-1A (Homo sapiens) [9]; 0.334 in test [10]. Also, the composite z-score in test [12] is -0.186. Also, the z-score in test [2] was -2.56 (inactive); in [3] it was 0.0153 (inactive); in test [4], -0.709 (inactive); in [5], 0.222 (inactive); in test [11], -0.677 (inactive); in test [13], 7.46 (inactive). Further, the z-score was 0.622 (inactive) in test [14]; -0.363 (inactive) in test [15]; 0.346 (inactive) in [16]; 0.152 in test [17]; 0.00289 (inactive) in test [18]; -0.292 (inactive) in test [19]. Moreover, the z-score in test [20] was -0.19.

`CO[C@H]1COC(=O)CC=C[C@@H](C)COC(=O)[C@H]2CCCN2C(=O)CC=C[C@H]1C`: the composite z-score is 0.203 in [1]; -0.547 in [6]; -0.108 in test [7]; 2.24 with Torsin-1A (Homo sapiens) [8]; 2.95 with Torsin-1A (Homo sapiens) [9]; 1.79 in test [10]. Further, the composite z-score in [12] is -0.217. The z-score in test [2] was 0.0653 (inactive); in test [3], 0.106 (inactive); in [4], -0.837 (inactive); in test [5] it was -1.05 (inactive); in test [11] it was 0.694 (inactive); in [13], -0.567 (inactive). The z-score was -0.25 (inactive) in test [14]; -0.521 (inactive) in [15]; 0.0572 (inactive) in test [16]; 0.43 in test [17]; -0.166 (inactive) in test [18]; 0.32 (inactive) in [19]. The z-score in test [20] amounted to 0.364.

As for `CCN1C(=O)[C@H]2[C@H]3[C@H](O)[C@H](O)CC(=NNC(=O)OCc4ccccc4)[C@H]3CC[C@H]2C1=O`, the composite z-score in [1] was 0.038; in test [6], 0.214; in [7], -0.0719; with Torsin-1A (Homo sapiens) [8], -0.211; with Torsin-1A (Homo sapiens) [9], 0.223; in test [10], -0.486. The compound also showed a composite z-score in test [12] of 0.0931. Moreover, the z-score in test [2] is -0.0436 (inactive); in test [3], 0.877 (inactive); in test [4], -0.119 (inactive); in [5], -0.497 (inactive); in [11] it was -1.89 (inactive); in test [13], 1.26 (inactive). Also, the z-score was 0.322 (inactive) in test [14]; 0.364 (inactive) in [15]; 0.0338 (inactive) in test [16]; -0.18 in test [17]; 0.92 (inactive) in test [18]; 0.424 (inactive) in test [19]. For the same compound, in test [20], the z-score is 0.0659.

`CCN1C(=O)[C@H]2[C@H]3[C@H](O)[C@H](O)CC(=NO[C@@H]4O[C@H](CO)[C@@H](O)[C@H](O)[C@H]4O)[C@H]3CC[C@H]2C1=O`: the composite z-score in [1] is 0.534; in test [6] it was 0.473; in test [7], -0.0873; with Torsin-1A (Homo sapiens) [8], 0.261; with Torsin-1A (Homo sapiens) [9], 0.577; in test [10], 0.47. Besides, in test [12], the composite z-score was -0.234. The z-score was -1.31 (inactive) in test [2]; 0.427 (inactive) in test [3]; 0.246 (inactive) in [4]; 0.322 (inactive) in test [5]; -0.462 (inactive) in test [11]; -0.875 (inactive) in test [13]. Further, the z-score was 0.0108 (inactive) in test [14]; -0.677 (inactive) in test [15]; 0.109 (inactive) in [16]; -0.218 in test [17]; 1.4 (inactive) in [18]; 0.422 (inactive) in test [19]. Moreover, the z-score in [20] was -1.28.

As for `O=C1C2=CC[C@H]3C(=O)N(C4CCCCC4)C(=O)[C@H]3[C@H]2[C@H](O)[C@@H]2O[C@H]12`, the composite z-score was -0.272 in test [1]; -0.408 in [6]; -0.183 in test [7]; -0.695 in the test with Torsin-1A (Homo sapiens) [8]; -0.53 in the test with Torsin-1A (Homo sapiens) [9]; -0.689 in [10]. The composite z-score in test [12] is -0.245. The z-score in test [2] is -8.35 (active); in test [3] it was -0.366 (inactive); in [4], 17.1 (active); in [5], 30.1 (active); in test [11], -1.95 (inactive); in test [13], -0.0599 (inactive). Also, the z-score in test [14] was -0.153 (inactive); in test [15] it was 0.215 (inactive); in [16], -1.56 (inactive); in [17], -1.01; in test [18], 0.951 (inactive); in [19], 0.3 (inactive). Moreover, in test [20], the z-score is 0.952.

For `COC(=O)[C@@H]1CC[C@H](C)[C@@H](c2ccc(C)cc2)N1C(=O)c1ccc(C=NOC[C@H]2O[C@H](c3ccccc3)C=C[C@@H]2Oc2ccc(OC)cc2)cc1`, the composite z-score in test [1] was -0.134; in [6], -0.216; in test [7] it was 0.0018; with Torsin-1A (Homo sapiens) [8] it was -0.671; with Torsin-1A (Homo sapiens) [9], -0.329; in [10] it was 0.415. The composite z-score in test [12] is -0.0236. The z-score was -0.814 (inactive) in [2]; 0.605 (inactive) in test [3]; 0.253 (inactive) in test [4]; 0.718 (inactive) in test [5]; 0.229 (inactive) in test [11]; 0.639 (inactive) in test [13]. In addition, the z-score is 1.11 (inactive) in test [14]; 0.708 (inactive) in test [15]; 0.44 (inactive) in test [16]; -0.0476 in test [17]; 1.65 (inactive) in [18]; 0.846 (inactive) in test [19]. In addition, the z-score in test [20] came to 0.385.

For the origin of these results see PubChem BioAssay.
